GSTO1 counter: GSTO1 inhibition, counter-screen for RBBP9 inhibitors; P78417; recombinant GSTO1, activity-based probe fluorescence polarization; inhibition, % at 5.96 µM; 300,000 compounds, 1.1% hits; AID 1974;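 active = inhibition above the campaign mean inhibition plus 3 SD, cut at about 35% in these data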
Target sequence (P78417 whole entry, looked up): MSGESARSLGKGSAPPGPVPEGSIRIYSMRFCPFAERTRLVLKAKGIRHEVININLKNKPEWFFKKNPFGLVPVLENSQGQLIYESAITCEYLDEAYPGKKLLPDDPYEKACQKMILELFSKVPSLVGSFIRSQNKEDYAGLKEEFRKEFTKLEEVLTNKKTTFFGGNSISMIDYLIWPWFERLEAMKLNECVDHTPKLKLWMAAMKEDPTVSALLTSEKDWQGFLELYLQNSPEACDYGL
PAD4 inh: PAD4 (human) enzyme inhibition; Q9UM07; recombinant PAD4, RCA probe fluorescence polarization; inhibition, % at 6.36 µM; 330,000 compounds, 0.41% hits; AID 485272;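 active = percent inhibition above a cutoff equal to the mean of all tested compounds plus 3 SD, cut at about 15% in these data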
LYPLA1 inh: blocks human lysophospholipase 1, a PME1 counter-screen. O75608. recombinant LYPLA1, FP-Rh probe fluorescence polarization. inhibition, % at 5.9 µM. 320,000 compounds, 0.16% hits;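 active = inhibition above the mean of all tested compounds plus 3 SD, set per campaign, cut at about 14% in these data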;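 also: inhibitors block serine hydrolase probe labeling of LYPLA1 so polarization falls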
Target sequence (O75608 whole entry, looked up): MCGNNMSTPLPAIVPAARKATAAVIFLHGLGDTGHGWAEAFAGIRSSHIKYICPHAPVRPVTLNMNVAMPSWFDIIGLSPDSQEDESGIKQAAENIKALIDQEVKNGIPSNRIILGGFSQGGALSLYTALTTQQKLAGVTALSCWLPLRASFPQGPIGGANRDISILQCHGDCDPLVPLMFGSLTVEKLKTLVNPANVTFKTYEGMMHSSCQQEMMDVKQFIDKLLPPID
LYPLA2 counter: LYPLA2 (human) inhibition in PME1 counter-screen; O95372; recombinant LYPLA2, FP-Rh probe fluorescence polarization; inhibition, % at 5.9 µM; 320,000 compounds, 0.38% hits; AID 2177;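 active = inhibition above the screen-wide mean plus 3 SD, limit set per campaign, cut at about 26% in these data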
Target sequence (O95372 whole entry, looked up): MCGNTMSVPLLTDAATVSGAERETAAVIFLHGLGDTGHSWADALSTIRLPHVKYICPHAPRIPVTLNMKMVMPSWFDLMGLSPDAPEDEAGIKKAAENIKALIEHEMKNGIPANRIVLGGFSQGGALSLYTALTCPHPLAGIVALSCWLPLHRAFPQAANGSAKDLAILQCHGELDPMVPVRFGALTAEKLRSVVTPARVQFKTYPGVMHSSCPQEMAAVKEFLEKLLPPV
Fam108B counter: Fam108B inhibition, counter-screen for RBBP9 inhibitors; recombinant Fam108B, FP-Rh probe fluorescence polarization; 300,000 compounds, 0.33% hits; inhibition, % at 9.51 µM; AID 1947;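 active = inhibition above the screen mean inhibition plus 3 SD, computed separately per campaign, cut at about 18% in these data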;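 also: inhibitors lower polarization as less probe binds the enzyme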
PME-1 primary: blocks human protein phosphatase methylesterase 1; 320,000 compounds, 0.53% hits; Q9Y570; inhibition, % at 5.9 µM; AID 2130; recombinant PME-1, FP-Rh probe fluorescence polarization;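 active = inhibition above the campaign mean of all compounds plus 3 SD, cut at about 26% in these data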;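 also: competitive labeling of PME-1 active site by serine hydrolase directed probe; inhibitors block probe labeling so polarization falls and inhibition rises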
GSTO1 inh conf: confirmation of human GSTO1 inhibitors | shares compounds with GSTO1 counter | recombinant GSTO1, probe fluorescence polarization | inhibition, % at 5.96 µM | 2,400 compounds, 54% hits;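 active = inhibition above the primary screen's cutoff, its mean inhibition plus 3 SD, cut at about 35% in these data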;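 also: loss of polarization as inhibitors block binding of rhodamine sulfonate ester activity probe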
LYPLA1 confirm: LYPLA1 (human) inhibition, confirmation counter-screen. recombinant LYPLA1, FP-Rh probe fluorescence polarization. inhibition, % at 5.9 µM. 480 compounds, 69% hits. shares compounds with LYPLA1 inh;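 active = mean inhibition across replicates above the hit cutoff set in the primary screen, cut at about 15% in these data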;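 also: loss of FP-Rh probe labeling of LYPLA1 seen as lower polarization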
PAD4 FP conf: confirmation of human PAD4 inhibitors; shares compounds with PAD4 inh; recombinant PAD4, RCA probe fluorescence polarization; inhibition, % at 6.36 µM; 1,200 compounds, 28% hits;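 active = mean inhibition across replicates above the hit cutoff set by the earlier primary screen, cut at about 15% in these data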;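 also: inhibitors block active-site labeling by the probe so polarization falls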
Each line names hits and unclear results; the compound was inactive in the other large screens (follow-up assays come after a bar, where shown). Compounds with a hit are over-represented: about 1.7% of the library has one in this group of screens.

Cc1ccc([N+](=O)[O-])c(OCCCN2CCC(Cc3ccccc3)CC2)c1	LYPLA1 inh 36, LYPLA2 counter 27 | LYPLA1 confirm 52
COc1ccccc1C(=O)Nc1ccc2c(c1)nc1n2CCN(Cc2ccccc2)C1	LYPLA1 inh 28 | LYPLA1 confirm inactive
O=C(Nc1ccc(Nc2ccccc2)cc1)c1ccc(Cl)cc1	none
Nc1c(C(=O)NCCN2CCOCC2)c2nc3ccccc3nc2n1-c1ccc2c(c1)OCO2	none
O=C(O)c1cccc2c1C(=O)c1ccccc1C2=O	none
Cc1ccc(C(=O)Nc2ccc3c(c2)C(=O)N(CC2CCCO2)C3=O)cc1 (centres undefined)	none
Cc1ccc(CNC(=O)C2CCN(S(=O)(=O)c3ccc4c(c3)CC(C)N4C(=O)C3CCC3)CC2)o1 (centres undefined)	LYPLA1 inh 16 | LYPLA1 confirm 19
COc1[nH]c(/N=C/c2ccccc2)c(C#N)c1C#N	GSTO1 counter 35, LYPLA1 inh 17 | LYPLA1 confirm 17
COC(=O)/C(C#N)=C\c1c(OC)[nH]c2ccccc12	LYPLA1 inh 20 | LYPLA1 confirm inactive
CCOC(=O)c1cccc(NC(=O)c2ccc3c(c2)C(=O)N(CC2CCCO2)C3=O)c1 (centres undefined)	LYPLA1 inh 28 | LYPLA1 confirm 31
COCCn1c(=O)[nH]c2cc(C(=O)N3CCN(c4cccc(Cl)c4)CC3)ccc2c1=O	LYPLA1 inh 52 | LYPLA1 confirm inactive
CC(C)CNC(=S)NC1CC2CCC(C1)N2Cc1ccccc1 (centres undefined)	none
Cc1ccc(C(=O)NN2C(=O)/C(=C/c3cccn3C)SC2=S)cc1	none
CC(C)c1nnc(NC(=O)CCC(=O)N2CCN(c3ccccc3F)CC2)s1	none
COC(=O)C(=C/C=C/N1CCOCC1)C(=O)OC	LYPLA1 inh 15 | LYPLA1 confirm inactive
O=c1oc2ccccc2n1CSc1nc2ccccc2s1	none
O=C(COc1ccc(Br)cc1)N1CCN(c2ccc([N+](=O)[O-])c(N3CCCCC3)c2)CC1	LYPLA1 inh 66 | LYPLA1 confirm 76
Cc1ccc2c(c1)NC(c1cccs1)C1=C(CC(C)(C)CC1=O)N2 (centres undefined)	none
CCCc1c(O)nc(SCC(=O)N2CCCCC2)[nH]c1=O	none
Cc1cc(C(=O)OCC(=O)N2CCC(c3ccccc3)=N2)ccc1[N+](=O)[O-]	none
COC(=O)/C(=C/Nc1ccc(O)cc1)[N+](=O)[O-]	GSTO1 counter 75, PAD4 inh 68 | GSTO1 inh conf inactive | PAD4 FP conf inactive
Cc1occc1-c1nnc(SCC(=O)c2c(N)n(C3CC3)c(=O)[nH]c2=O)n1C	none (no result: GSTO1 counter, Fam108B counter)
CCOC(=O)c1c(C)[nH]c(C)c1C(=O)COC(=O)c1c(OC)cccc1OC	none
Cc1ccc(C)n1-c1ccc(N(C)C)cc1	GSTO1 counter 46.0 | GSTO1 inh conf inactive
Cc1cc(C(=O)NC(C)CCC(C)C)c2ccccc2n1 (centres undefined)	none
COc1ccccc1NC(=O)CSc1nnnn1C	none
CO[C@H]1/C=C/O[C@@]2(C)Oc3c(C)c(O)c4c(O)c(c(C=NN5CCN(C)CC5)c(O)c4c3C2=O)NC(=O)/C(C)=C\C=C\[C@H](C)[C@H](O)[C@@H](C)[C@@H](O)[C@@H](C)[C@H](OC(C)=O)[C@@H]1C	GSTO1 counter 62 | GSTO1 inh conf 55
O=C(CN1CCN(C(=O)c2ccco2)CC1)Nc1cc(Cl)ccc1Cl	LYPLA1 inh 82 | LYPLA1 confirm 85
Cn1c(=O)c2cc(NCc3ccccc3)nnc2n(C)c1=O	GSTO1 counter 81, PAD4 inh 31, LYPLA1 inh 19, PME-1 primary 29 | GSTO1 inh conf inactive | LYPLA1 confirm inactive | PAD4 FP conf inactive
C/C(=N/NC(=O)c1cc2ccccc2cc1O)C1C(=O)c2ccccc2C1=O	LYPLA1 inh 63, Fam108B counter 75, PME-1 primary 79 | LYPLA1 confirm 57
CC1CC(=O)Nc2ccccc2S1(=O)=O (centres undefined)	LYPLA1 inh 18 | LYPLA1 confirm inactive
O=C(Nc1cc(S(=O)(=O)N2CCOCC2)ccc1N1CCCCC1)c1ccccc1Br	none (no result: GSTO1 counter, LYPLA1 inh, LYPLA2 counter, Fam108B counter, PME-1 primary)
CC1CCN(CCn2c(=S)[nH]c3ccccc3c2=O)CC1	none
Cc1ccnc(NS(=O)(=O)c2ccc(NC(=O)c3snnc3C)cc2)n1	none
O=C(CN1CCN(C(=O)c2ccccc2)CC1)Nc1cc(S(=O)(=O)N2CCCC2)ccc1Cl	LYPLA1 inh 78 (no result: GSTO1 counter, Fam108B counter) | LYPLA1 confirm 81
CN(C)c1ccc(N=Nc2ccc(S(N)(=O)=O)cc2)cc1	none
Cc1ccc(OCC(=O)N2CCN(c3ccc([N+](=O)[O-])c(N4CCOCC4)c3)CC2)cc1	LYPLA1 inh 41 | LYPLA1 confirm 49
CCC1Oc2ccc(C)cc2N(CC(=O)NCc2cccs2)C1=O (centres undefined)	none
O=C(O)c1ccc(CSc2nc3ccccc3c(=O)n2-c2ccccc2)cc1	LYPLA1 inh 17 | LYPLA1 confirm 27
O=S(=O)(Nc1nc2ccccc2nc1NCc1ccco1)c1ccc(Cl)cc1	none
CCOC(=O)N1CCN(C(=O)c2cccc(S(=O)(=O)Nc3ccc(Br)cc3)c2)CC1	none
Cc1nc2ccc(C(=O)Nc3cccc([N+](=O)[O-])c3)cc2s1	LYPLA1 inh 15 | LYPLA1 confirm 22
O=C(Nc1ccncc1)c1ccc2c(c1)C(=O)N(C1CCCCC1)C2=O	LYPLA1 inh 26, LYPLA2 counter 52 | LYPLA1 confirm 31
O=C(CN1C(=O)c2cccc3cccc1c23)Nc1ccc(S(=O)(=O)N2CCOCC2)cc1	none
Cn1c(=O)c2c(nc(NCc3ccccc3)n2C)n(C)c1=O	none
O=C(O)c1cccc(-n2c(/C=C/c3ccccc3)nc3ccccc3c2=O)c1	none
CCN(c1ccc(NC(=O)c2ccc(N3CCCC3=O)cc2)cc1)C(C)C	LYPLA1 inh 16 | LYPLA1 confirm 17
N#CC1(NC(=O)COC(=O)c2ccccc2SCC(=O)N2CCCC2)CCCCC1	none
CC(=O)Nc1ccc(S(=O)(=O)NCC(=O)OCC(=O)N2CC(C)OC(C)C2)cc1 (centres undefined)	none (no result: GSTO1 counter, LYPLA1 inh, LYPLA2 counter, Fam108B counter, PME-1 primary)
Cc1ccc(OCc2cc(C(=O)N(C)Cc3cnn(-c4ccccc4C)c3)no2)cn1	LYPLA1 inh 27 | LYPLA1 confirm 29
Cc1cc(C(=O)CN2C(=O)NC(C)(c3ccccc3)C2=O)c(C)n1CC1CCCO1 (centres undefined)	none
COc1ccc2c(c1)CCc1c(C(=O)N3CCCc4ccccc43)noc1-2	LYPLA1 inh 34 | LYPLA1 confirm 35

High-throughput results (PubChem BioAssay)
